Shown is part of a subset that was picked to be rich in hits.
JMJD2E inh = qHTS Assay for Inhibitors of Human Jumonji Domain Containing 2E (JMJD2E); Potency, µM (highest dose often 57.1 µM), inactives show at the top dose activity change, negative = inhibition, usual class: inhibitors; Lysine-specific demethylase 4E (Homo sapiens), B2RXH2; JMJD2E catalytic domain, FDH-coupled NADH fluorescence (FDH is formaldehyde dehydrogenase); AID 2147, 2009; actives 1.6% (n = 230,000); active = well fitted inhibition curve with a large enough effect, not every such curve was filed as active; inconclusive = small, poorly fitted or top-dose-only effect, or another doubt; inactive = no such curve, though single readings can be large or run the other way;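 also: potency is read from the fitted curve at half-maximal effect; 0% = wells with enzyme and -100% = buffer wells without enzyme; nearly all actives have a fitted effect of over 50% in size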
CtBP-E1A inh = qHTS Assay for Inhibitors of the CtBP/E1A Interaction. CtBP / adenovirus E1A interaction (AlphaScreen). AlphaScreen GST-E1A/His-CtBP binding, 1536-well; stronger effect = lower value. activity change, % (test concentration not listed). actives 0.49% (n = 340,000). AID 651724, 2012
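In 5 uL wells, 23 nL compound meets equimolar GST-E1A and His-CtBP (5X stock 125 nM each) for 2 h, 37 °C. Beads (5X, 50 ug/mL) then 1 h, 37 °C, dark.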
Six1-Eya2 inh = qHTS Assay for Inhibitors of the Six1/Eya2 Interaction; Homeobox protein SIX1 (Homo sapiens) + Protein phosphatase EYA2 (Homo sapiens), …; AlphaScreen GST-Six1/His-Eya2 binding, biochemical; stronger effect = lower value; activity change, % (test concentration not listed); actives 0.56% (n = 360,000); AID 651725, 2012
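Compounds are tested against tagged Six1 and Eya2 proteins bridged by glutathione donor and nickel acceptor beads; after a one-hour incubation at 37 °C without light, AlphaScreen emission is recorded.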
L3MBTL1 inh = qHTS Assay for the Inhibitors of L3MBTL1 | Potency, µM (highest dose often 57.1 µM), for inactives: at the highest dose activity, negative = inhibition, hits mostly inhibitors | AlphaScreen L3MBTL1–H3K9me1 peptide binding | AID 485360, 2010 | Lethal(3)malignant brain tumor-like protein 1 (Homo sapiens), Q9Y468 | actives 0.66% (n = 230,000); active = well fitted inhibition curve with a large enough effect; inconclusive = small, poorly fitted or top-dose-only effect; inactive = no such curve, though single readings can be large or run the other way; also: potency is read from the fitted curve at half-maximal effect; nearly all actives have a fitted effect of over 60% in size
Target sequence (Q9Y468 whole entry, looked up): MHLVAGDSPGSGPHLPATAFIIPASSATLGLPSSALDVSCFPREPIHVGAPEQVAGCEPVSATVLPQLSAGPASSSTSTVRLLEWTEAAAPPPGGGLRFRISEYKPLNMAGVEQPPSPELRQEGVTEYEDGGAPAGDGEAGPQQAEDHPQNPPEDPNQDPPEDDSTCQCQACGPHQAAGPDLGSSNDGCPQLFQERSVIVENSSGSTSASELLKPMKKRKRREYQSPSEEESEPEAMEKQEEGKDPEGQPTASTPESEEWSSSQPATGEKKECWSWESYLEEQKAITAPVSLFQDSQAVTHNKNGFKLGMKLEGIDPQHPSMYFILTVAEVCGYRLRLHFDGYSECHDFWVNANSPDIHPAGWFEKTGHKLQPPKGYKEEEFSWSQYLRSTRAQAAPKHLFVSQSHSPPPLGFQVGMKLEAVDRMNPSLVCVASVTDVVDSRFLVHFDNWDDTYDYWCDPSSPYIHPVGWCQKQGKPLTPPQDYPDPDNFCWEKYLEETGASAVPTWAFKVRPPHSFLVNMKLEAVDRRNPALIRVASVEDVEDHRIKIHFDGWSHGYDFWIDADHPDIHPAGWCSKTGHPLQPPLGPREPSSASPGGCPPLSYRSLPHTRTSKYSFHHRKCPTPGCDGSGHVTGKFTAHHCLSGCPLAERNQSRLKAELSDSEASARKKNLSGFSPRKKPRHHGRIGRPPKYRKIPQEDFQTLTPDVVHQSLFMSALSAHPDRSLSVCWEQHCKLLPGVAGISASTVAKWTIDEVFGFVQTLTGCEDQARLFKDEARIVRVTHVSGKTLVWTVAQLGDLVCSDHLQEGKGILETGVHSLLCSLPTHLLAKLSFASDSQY
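AlphaScreen proximity signal between nickel-chelate acceptor and streptavidin donor beads (final 10 ug/mL) reports binding of 50 nM L3MBTL1 to 75 nM biotin-H3 K9me1 peptide; complex incubated with compounds 30 min at room temperature; cefsulodin titration as control.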
The depositor's hits bear a star; [ ] = dose if it differs, or a comment. Rule as the data show it, unless noted: active = activity change below about -65%; inconclusive = mostly about -30% to -63%; inactive = weaker than that. Unless noted, % is scaled to controls: 0 for no effect and ±100 for the full control effect.

Screening Cn1cnnc1SCC(=O)c1ccc(O)c(O)c1 returned JMJD2E inh 10µM*, CtBP-E1A inh 0, Six1-Eya2 inh -1 and L3MBTL1 inh -5%.
`COc1ccc(C(=O)c2c(-c3ccsc3)oc3ccc(-c4ccc(OC)cc4)cc23)cc1` gave Six1-Eya2 inh 3.
Cc1ccccc1NC(=O)CCC(=O)N/N=C/c1cc([N+](=O)[O-])ccc1O was read as JMJD2E inh 5%, CtBP-E1A inh -88*, Six1-Eya2 inh -79* and L3MBTL1 inh inconclusive.
For COc1ccc2c(c1)OC/C(=C\c1ccc(OC)c(O)c1)C2=O the results were JMJD2E inh 20µM*.
COc1ccc(-c2csc(N(CCCN(C)C)C(=O)c3ccccc3F)n2)cc1 was read as Six1-Eya2 inh -3 and L3MBTL1 inh -5%.
`CN1/C(=C/c2cc[n+](C)c3ccccc23)C=Cc2ccccc21` gave JMJD2E inh 11µM*, CtBP-E1A inh -11 and Six1-Eya2 inh inconclusive.
For C[C@]12CCC(=O)C=C1CCC1C2C(=O)C[C@]2(C)C1CC[C@]2(O)C(=O)CO (stereo partly drawn) the results were JMJD2E inh -2%.
Screening CCNc1ccc(Br)cc(C(=O)/C=C/c2c(Cl)cccc2Cl)c1=O returned JMJD2E inh inconclusive, CtBP-E1A inh -3, Six1-Eya2 inh -12 and L3MBTL1 inh 8.9µM*.
`Cc1ccc(OCC(=O)N/N=C/c2cn(C)c3ccccc23)cc1` gave JMJD2E inh -27%, CtBP-E1A inh 6 and Six1-Eya2 inh 0.
`Cc1cccc(C(=O)OCC(=O)c2cccc(Br)c2)c1O` gave CtBP-E1A inh -1 and Six1-Eya2 inh 0.
Screening Cc1ccc2c(c1)c1n[nH]c(=S)nc1n2CCc1ccccc1 returned Six1-Eya2 inh 0.
C=CCc1cccc(/C=N/NC(=O)c2ccccc2Br)c1O was read as JMJD2E inh 25µM*, CtBP-E1A inh -11 and Six1-Eya2 inh -11.
O=c1[nH][nH]cc1C=Nc1ccccc1O was read as JMJD2E inh 25µM*, CtBP-E1A inh -83*, Six1-Eya2 inh -77* and L3MBTL1 inh -28%.
COC(=O)[C@H](COC(C)(C)C)NC(=O)O[C@@H]1Cc2cc(OC)ccc2O[C@H]1c1cccc(OC)c1 was read as JMJD2E inh 0%.
`CNc1ccc(Br)cc(C(=O)/C=C/c2cccc(OC)c2)c1=O` gave JMJD2E inh inconclusive, CtBP-E1A inh -3, Six1-Eya2 inh -3 and L3MBTL1 inh inconclusive.
CC#CCN1c2ccccc2[C@]23C[C@@H](C(=O)OC)N(S(=O)(=O)c4ccc(C(F)(F)F)cc4)C2=NC(C(=O)OC)=C(C(=O)OC)[C@H]13 was read as JMJD2E inh 8%[11.4 µM].
COc1cccc(/C=N/NC(=O)C(=O)NCc2cccnc2)c1O was read as JMJD2E inh 10µM*, CtBP-E1A inh -92*, Six1-Eya2 inh -89* and L3MBTL1 inh inconclusive.
Screening Cc1n[nH]c(=S)n(/N=C/c2cccc([N+](=O)[O-])c2)c1=O returned JMJD2E inh 8%, CtBP-E1A inh -66*, Six1-Eya2 inh inconclusive and L3MBTL1 inh 11%.
COc1cccc(/C=N/NC(=O)C[n+]2ccccc2)c1O was read as JMJD2E inh 14µM*, CtBP-E1A inh -88*, Six1-Eya2 inh -87* and L3MBTL1 inh 16µM*.
CSc1nsc(/C=C/Nc2ccc(O)cc2C)c1C#N was read as JMJD2E inh 13µM*, Six1-Eya2 inh -4 and L3MBTL1 inh -30%.
Screening COc1ccc(Nc2cc(O)c3ncccc3c2)cc1 returned L3MBTL1 inh 32µM*.
Screening Nc1nc(N)nc(-c2ccccc2O)n1 returned JMJD2E inh -6%, CtBP-E1A inh -12, Six1-Eya2 inh 0 and L3MBTL1 inh 4%.
Screening CCn1c(CSc2nc3ccccc3s2)nnc1SCC(=O)c1ccc(O)c(O)c1 returned JMJD2E inh 14µM*, CtBP-E1A inh -11 and Six1-Eya2 inh -24.
NS(=O)(=O)c1ccc(NC2=CC(=O)C(=O)c3ccccc32)cc1 was read as CtBP-E1A inh inconclusive, Six1-Eya2 inh -4 and L3MBTL1 inh inconclusive.
`O=C(N/N=C/c1ccccn1)c1cc(-c2ccccc2)nc2ccccc12` gave JMJD2E inh 25µM*, Six1-Eya2 inh inconclusive and L3MBTL1 inh -24%.
COc1ccc(-c2[nH]ncc2N=Nc2ccccc2)cc1 was read as JMJD2E inh -14%, CtBP-E1A inh inconclusive, Six1-Eya2 inh -19 and L3MBTL1 inh -5%.
For CCN(CC)c1ccc2cc(C(=O)Nc3cccnc3N3CCOCC3)c(=O)oc2c1 the results were JMJD2E inh -3% and L3MBTL1 inh -1%.
For O=C(NC(=S)Nc1ccccc1N1CCCC1)c1ccc([N+](=O)[O-])cc1 the results were JMJD2E inh -2%, CtBP-E1A inh 32, Six1-Eya2 inh inconclusive and L3MBTL1 inh 7.1µM*.
Screening CN1CCN(C(=O)C2=C[C@H](c3csc4ccccc34)C[C@H](OCCCCO)O2)CC1 returned JMJD2E inh 22µM*, CtBP-E1A inh 1, Six1-Eya2 inh 3 and L3MBTL1 inh 8%.
Screening CC1OC(OCC2OC(Oc3c(-c4ccc(O)c(O)c4)oc4cc(O)cc(O)c4c3=O)C(O)C(O)C2O)C(O)C(O)C1O (stereo not drawn) returned JMJD2E inh 11µM*.
O=C(c1cc2cc([N+](=O)[O-])ccc2oc1=O)n1cccn1 was read as JMJD2E inh -10%, CtBP-E1A inh -1, Six1-Eya2 inh -9 and L3MBTL1 inh 40µM*.
`FC(F)(F)c1cc(Oc2ccccc2)ncc1-c1nnc(-c2ccccc2Cl)o1` gave JMJD2E inh inconclusive, Six1-Eya2 inh -3 and L3MBTL1 inh 43%.
`O=Cc1ccc(OC(=O)/C=C/c2ccccc2)cc1` gave CtBP-E1A inh -94* and Six1-Eya2 inh inconclusive.
CC(CSc1n[nH]c(=S)s1)c1ccccc1 (stereo not drawn) was read as CtBP-E1A inh -18 and Six1-Eya2 inh -12.
`COC(=O)C1(C(=O)OC)CC(CO)C(=O)[C@H]1c1ccccc1` (stereo partly drawn) gave JMJD2E inh 1%.
NC(c1csc(Nc2ccccn2)n1)C1CCCCC1 (stereo not drawn) was read as CtBP-E1A inh -80* and Six1-Eya2 inh inconclusive.
COc1ccccc1CNc1ccc(N2CCCCC2)cc1 was read as JMJD2E inh 20µM*, CtBP-E1A inh inconclusive, Six1-Eya2 inh inconclusive and L3MBTL1 inh inconclusive.

Screening data from PubChem.
